Compound activity (PubChem BioAssay)
GPR151 ag: activates the human receptor GPR151; 650,000 tested, 1% active; activation, % at 11.2 µM; Q8TDV0; PathHunter beta-arrestin GPR151 cells, luminescence; in the data active means activation above about 4.9%;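 further: 0% = median of compound wells and 100% = cells with positive control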
FBW7 activator: human FBW7 E3 ligase activation, primary screen | Q969H0 | AlphaScreen FBW7–phospho-cyclin E peptide binding, activator screen | normalized activity (activation), % at 26.1 µM | 650,000 tested, 0.13% active | AID 1259310; in the data active means normalized activity above about 1.9%;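 further: purified mutant Fbw7 with reduced substrate affinity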
MITF primary: blocks human microphthalmia-associated transcription factor; O75030; AlphaScreen MITF homodimerization, bead proximity signal; inhibition, % at 2.6 µM; 650,000 tested, 0.91% active; AID 1259374; in the data active means inhibition above about 50%;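 further: 0% = vehicle wells with protein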
TEAD-YAP block: TEAD-YAP interaction inhibition; HEK-TIYL cells, TEAD-Gal4/YAP UAS-luciferase luminescence; inhibition, % at 9.12 µM; 640,000 tested, 1.4% active; AID 1259422; in the data active means inhibition above about 32%;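 further: 0% = median of test compound wells and 100% = reference inhibitor wells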
Active calls of the source: *. Most compounds without a hit are left out; they make up all but 3.5% or so of the library.

SMILES	GPR151 ag	FBW7 activator	MITF primary	TEAD-YAP block
CC(c1ccccc1)c1ccc(O)c(O)c1 (centres undefined)	-2	0	-6	-5
N#CC1=C(N)Oc2c(sc3ccccc23)C1c1ccc(Cl)cc1Cl (centres undefined)	0	0	6	-1
CCNC(=O)/C(C#N)=C/c1c(Oc2ccccc2C)nc2ccccn2c1=O	-6	0	5	34*
C=CCn1c(=O)c2c(nc3n(-c4ccccc4C)c(C)cn23)n(C)c1=O	0	2.1*	23	6
O=c1c(Oc2ccc(F)cc2)coc2c(O)c(O)ccc12	0	0	83*	-7
O=C(NCCc1ccccc1)c1ccc(OC2CCN(C(=O)C3=CCCC3)CC2)cc1	2	0	-4	65*
Cc1ccc(C2C(C#N)=C(SCC(=O)Nc3cccc(C)c3C)NC3=C2C(=O)CCC3)o1 (centres undefined)	1	0	-12	64*
COc1cc(C(=O)N2CCN(Cc3ccccc3F)CC2)cc(OC)c1OC	0	0	18	13
CCCc1[nH]n(-c2ccc(F)cc2)c(=O)c1C=NCCN1CCN(C(=S)NCC)CC1	2	1	15	-9
COc1ccc(-c2nc3ccccc3s2)cc1OC(C)=O	-3	1	20	58*
COc1ccc(-n2nnnc2C2(Nc3cccc(Cl)c3)CCCCC2)cc1	1	0	-5	48*
COc1ccc(C(=O)NNc2cc(C)nc3c(C)cccc23)cc1	-1	0	13	10
COC1=C(OC)C(=O)C(C/C=C(\C)CC/C=C(\C)CC/C=C(\C)CC/C=C(/C)CC/C=C(\C)CC/C=C(\C)CC/C=C(\C)CC/C=C(\C)CC/C=C(\C)CCC=C(C)C)=C(C)C1=O	1	1	11	1
O=C(Nc1cccc(C(F)(F)F)c1)Nc1cccc2ccccc12	1	0	-8	8
CNC(=S)N1CCC(NC(=O)C(Cc2ccc(OC)cc2)NC(C)=O)CC1 (centres undefined)	3	2.4*	5	-15
COC(=O)c1ccc(-c2cnc3ccc(NCc4cc(OC)c(OC)c(OC)c4)nn23)cc1	0	0	-12	-17
CCOc1cc(CO)cc(Cl)c1OCc1cccc(F)c1	-1	0	7	-5
COc1ccc2cc(CN(CC3CCCO3)C(=O)Nc3ccccc3OC)c(=O)[nH]c2c1 (centres undefined)	-1	0	2	54*
CC(C)OCCCNC(=O)C(C)N(c1ccc(Oc2ccccc2)cc1)S(C)(=O)=O (centres undefined)	1	0	16	7
Cc1ncn(-c2ccc(Nc3nccc(-c4cncc(N5CCC(O)CC5)c4)n3)cc2)n1	0	0	5	74*
COC(=O)C1=CN(CCc2ccccc2)C=C(C(=O)OC)C1c1cc(OC)c(OC)c(OC)c1	-1	2.6*	11	2
C/C(=C\C(=O)O)C(=O)Nc1ccc(N2CCOCC2)cc1	-1	0	53*	1
COc1ccc(CCNC(=O)CSc2nc3ccc(Br)cc3c3nc4ccccc4n23)cc1OC	-2	1.9*	6	-13
Cc1ccccc1OCC(=O)Nc1ccc(Cl)cn1	-1	0	3	-56
O=C(c1cc2ccccc2o1)c1coc2ccc(O)cc12	-8	0	-7	65*
SMILES	GPR151 ag	FBW7 activator	MITF primary	TEAD-YAP block
Cc1ccc(C#N)c(SCC(=O)Nc2ccccc2C(=O)O)n1	-2	0	-13	33*
O=C(N/N=C/c1ccccc1F)c1cc(O)c(O)c(O)c1	-1	0	55*	-13
CCCNc1ccnc2c(-c3ccsc3)cnn12	-1	0	17	54*
CCOC(=O)C1CCN(Cc2cccc(OC)c2OC)CC1	0	0	-17	1
COc1cccc(C2C(C(=O)OC3CCCC3)=C(C)NC3=C2C(=O)CC(c2ccccc2)C3)c1OC (centres undefined)	-1	0	-19	4
CN(c1ncccc1CNc1nc(Nc2ccc3c(c2)CC(=O)N3)ncc1C(F)(F)F)S(C)(=O)=O	-1	0	7	77*
FC(F)(F)c1ccc(Cn2cnc3c(Nc4ccc(N5CCOCC5)cc4)nc(-c4ccc(N5CCOCC5)nc4)nc32)cc1	-2	0	18	5
CC(C)c1nnc(C2CCN(C(=O)NCc3cccc4ccccc34)CC2)o1	4	2.0*	-2	-3
CCOC(=O)c1ccc(Nc2c(N)c(=O)oc3ccccc23)cc1	0	0	3	52*
COc1ccc(C2C(C#N)=C(N)N(c3ccc(OC)cc3)C3=C2C(=O)CCC3)cc1 (centres undefined)	-1	0	11	1
C/C(=N\NC(=O)c1ccccc1F)c1c(C)nnn1-c1nonc1N	0	0	-9	-23
Cc1cnc(C(=O)N2CCCC(c3nc(C)ncc3-c3ccncc3)C2)cn1 (centres undefined)	-1	0	14	-18
CC(=O)N(C)C1=C(N2CCCCC2)C(=O)c2ccccc2C1=O	-1	0	0	91*
Cc1cccc(N2C(=O)NC(=O)/C(=C\c3ccoc3)C2=O)c1	-1	0	58*	-4
COC(=O)c1cc(OC)c(OC)cc1NC(=O)c1cc(C)ccc1C	0	0	-3	-1
COc1ccc(-c2cn3cc(C)ccc3n2)cc1F	-6	0	1	68*
CC(C)C(NS(=O)(=O)c1cccc2nsnc12)C(=O)NCc1ccc(Cl)cc1 (centres undefined)	0	0	8	2
COc1ccccc1OCC(=O)Nc1ncc(Cc2ccc(Br)cc2)s1	3	1	11	4
O=C(O)COc1coc(CN2CCN(c3cccc(Cl)c3)CC2)cc1=O	-2	0	-14	5
O=C(COc1ccc(Cl)cc1)N(Cc1cccs1)C1CCS(=O)(=O)C1 (centres undefined)	0	0	-4	-1
N#C/C(=C\c1c[nH]c2ccccc12)C(=O)N1CCc2ccccc2C1	-1	0	-12	-10
CCOc1ccc(CN2CCN(Cc3cnc(-c4ccccc4)s3)CC2CCO)cc1 (centres undefined)	-1	0	16	12
Nc1ccc(-c2nc3cc4ccccc4cc3[nH]2)cc1	0	0	-1	35*
Cc1cccc(C)c1N(C)S(=O)(=O)c1ccc2[nH]cc(C(=O)NCc3cccnc3)c(=O)c2c1	3	0	0	34*
CC1=C(C#N)C(c2ccc(C)cc2)C2=C(CC(c3ccccc3)CC2=O)N1 (centres undefined)	-1	0	2	32*
SMILES	GPR151 ag	FBW7 activator	MITF primary	TEAD-YAP block
COc1ccc(-c2nnc3n2N=C(c2ccc(O)c(O)c2)CS3)cc1	0	0	3	50*
CN1C(=O)c2ccc(NC(=O)COc3ccc(Cl)cc3)cc2C1=O	0	0	-8	-2
CC(C)c1cc(C(=O)Nc2ccc(F)cc2)nn1-c1nc2ccccc2s1	1	0	34	-7
CCOC(=O)CCC(=O)Nc1c(C(=O)Nc2ccccc2F)oc2ccccc12	1	0	4	2
Cc1c(NC(=O)Nc2ccc(Br)cc2F)c(=O)n(-c2ccccc2)n1C	0	0	-2	-5
COc1ccc(C(=O)C2CCN(S(=O)(=O)c3cccc(Cl)c3)CC2)cc1	0	1	16	-5
COc1cc(-c2nn3cc(-c4ccccc4)nc3s2)cc(OC)c1OC	0	1	5	-30
Cc1nc(C)c(-c2ccc(SCC(=O)Nc3ccc([N+](=O)[O-])cc3)nn2)s1	1	0	2	47*
